Compound activity (PubChem BioAssay)
The list is not random: actives were taken first. Their share in the collection is about 3%.
USP1 inh – inhibitors of human USP1/UAF1 deubiquitinase. O94782. recombinant USP1/UAF1, Ub-Rhodamine cleavage fluorescence. Potency, µM (series often up to 57.1 µM), hits mostly inhibitors. 390,000 compounds, 0.23% hits. AID 743255; also: nearly all actives have a fitted effect of over 60% in size
Target sequence (O94782 whole entry, looked up): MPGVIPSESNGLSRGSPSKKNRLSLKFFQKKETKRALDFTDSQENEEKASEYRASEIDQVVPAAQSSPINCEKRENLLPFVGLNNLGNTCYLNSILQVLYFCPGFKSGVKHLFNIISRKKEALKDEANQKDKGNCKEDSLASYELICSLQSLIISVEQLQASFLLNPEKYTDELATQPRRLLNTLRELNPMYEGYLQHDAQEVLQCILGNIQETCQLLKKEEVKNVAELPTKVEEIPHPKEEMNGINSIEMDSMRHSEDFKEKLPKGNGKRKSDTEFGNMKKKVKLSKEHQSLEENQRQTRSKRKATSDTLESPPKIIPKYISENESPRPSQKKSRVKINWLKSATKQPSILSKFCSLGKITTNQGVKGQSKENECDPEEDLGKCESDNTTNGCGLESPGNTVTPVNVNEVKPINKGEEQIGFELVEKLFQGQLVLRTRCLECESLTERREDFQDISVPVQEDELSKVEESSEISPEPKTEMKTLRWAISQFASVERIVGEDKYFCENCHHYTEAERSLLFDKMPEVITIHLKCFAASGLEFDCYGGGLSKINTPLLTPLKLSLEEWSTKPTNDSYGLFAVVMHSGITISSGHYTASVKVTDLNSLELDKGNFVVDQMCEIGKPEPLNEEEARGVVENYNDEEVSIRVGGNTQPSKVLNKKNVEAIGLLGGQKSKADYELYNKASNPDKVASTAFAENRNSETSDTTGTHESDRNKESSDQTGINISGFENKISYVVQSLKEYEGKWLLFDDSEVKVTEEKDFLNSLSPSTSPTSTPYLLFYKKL
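Step one: compound is pinned into 1nM USP1/UAF1 in HEPES pH 7.8 buffer with TCEP. Step two: 15 min room-temperature incubation. Step three: Ub-Rho (150nM final) starts cleavage, tracked by fluorescence over six one-minute reads.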
PTAP TSG101 blk – blocks PTAP/TSG101 interaction to inhibit HIV-1 budding. Q99816. Fluorescence polarization, FITC-PTAP peptide / Tsg101 binding. Potency, µM (titrated, usually from 115 µM), hits mostly inhibitors. 340,000 tested, under 10 active; active = well fitted inhibition curve with a large enough effect in the main read-out, with a control signal flat, not every such curve was filed as active; inconclusive = small, poorly fitted or top-dose-only effect, or effect the other way, or a change in a side signal; inactive = no such curve, though single readings can be large or run the other way
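Fluorescence polarization binding of Tsg101 binding domain (10 uM final) to FITC-labeled PTAP peptide (50 nM final) in HEPES pH 7.5 buffer with NaCl, Tween 20, EDTA, TCEP. Compounds added before peptide; binding 20 min at RT.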
KAT2A inh – inhibitors of human GCN5L2 histone acetyltransferase | Potency, µM (top dose mostly 58.9 µM), usual class: inhibitors | Q92830 | 390,000 compounds, 0.21% hits | GCN5L2 HAT assay, ThioGlo1 CoA-SH fluorescence | AID 504327
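Free CoA generated was detected with ThioGlo1 (50uM) fluorescence at Ex340nm/Em540nm, read immediately and after 20 min at room temperature. Enzyme, 20 nM in HEPES pH 7.5 buffer, saw compounds 15 min before adding 75uM H3(1-25) peptide and 70uM acetyl-CoA.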
VDR inhibitor – blocks the human vitamin D receptor. P11473. AID 504847. VDR-SRC2-3 peptide fluorescence polarization, 2 h. Potency, µM, most hits filed as inhibitors. 400,000 compounds, 0.93% hits
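Signal is fluorescence polarization, reporting how far test compounds block the interaction of VDR with the SRC2-3 coregulator peptide after a 2 h room-temperature incubation.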
PLK1 PBD inh – blocks phosphopeptide binding to human PLK1 polo-box domain | Plk1 PBD binding of FITC phosphopeptide, fluorescence polarization | Potency, µM, hits mostly inhibitors | 360,000 compounds, 2.8% hits | P53350; also: series mostly up to about 57 µM; nearly all actives have a fitted effect of over 65% in size
A number is an active result; - = inactive; ? = inconclusive; . = not tested or not shown; ! = not confirmed by another sample; [ ] = another dose, or the depositor's remark. Unless noted, calls follow the shape of the dose curve; as a rule, active = well fitted curve in the direction sought with a large enough effect; inconclusive = small, poorly fitted or top-dose-only effect, or another doubt; inactive = no such curve, though single readings can be large; an effect the other way counts as inactive or inconclusive.

SMILES	USP1 inh	PTAP TSG101 blk	KAT2A inh	VDR inhibitor	PLK1 PBD inh
Nc1ccc(N2CCCCC2)c2nonc12	4.47µM	-	-	20µM	-
COC(=O)c1ccc2c(c1)NC(=O)CS2	-	-	-	-	21µM
O=C1SC(Cc2ccccc2)C(=O)N1c1ccccc1 (stereo unspecified)	-	-	-	-	-
Cc1ccc(NC(=O)CC2SC(=O)N(c3ccccc3)C2=O)cc1 (stereo unspecified)	-	-	-	28µM	6.7µM
Cn1c(=O)c2[nH]c(=O)cnc2n(C)c1=S	-	-	-	-	30µM
O=c1cc(CO)oc(C(Nc2ccccn2)c2ccsc2)c1O (stereo unspecified)	.	.	-	.	.
COc1ccc(OCC(=O)NCc2nc(-c3ccccc3)no2)cc1	-	-	.	-	30µM
C[C@@H]1CN([C@H](C)CO)S(=O)(=O)c2ccc(Br)cc2O[C@@H]1CN(C)Cc1ccc(-c2ccccc2)cc1	25µM	.	.	.	-
COC(=O)CN1C(C(=O)c2ccccc2)=C(OC(=O)c2ccccc2)c2ccccc2S1(=O)=O	-	.	-	-	.
Cc1nn(C)c(C)c1N1C(=O)c2cccc3c(N)ccc(c23)C1=O	25µM	?	-	-	2.7µM
COC(=O)c1cc(C)nc(Sc2ccccc2N)n1	-	-	-	5µM	1.7µM
CCOc1cc(/C=C/C(=O)O)ccc1OCCO	-	-	-	?	26.7µM
Cc1nc(CCN2C(=O)c3ccccc3C2=O)n[nH]1	-	-	-	?	7.52µM
COc1ccccc1NS(=O)(=O)c1cc(NC(=O)c2sccc2C)ccc1N1CCCC1	-	-	-	89µM	6.7µM
Cc1ccc(S(=O)(=O)NNC(=O)Cc2cccn2C)cc1	-	-	-	-	-
Cc1ccc(Nc2nc3ccccc3c3nncn23)cc1C	-	.	-	-	.
Cc1ccc(Nc2nc(C)cc(C)n2)c(C(=O)O)c1	?	.	-	-	.
CCOc1cc(CNc2ccccc2)cc(Br)c1OCc1ccc(F)cc1	?	-	-	-	-
CCc1ccc(CCN2C(=O)c3ccccc3C2=O)nc1	-	-	-	-	-
COc1cc(/C=N/N2C(=O)CSC2=S)cc(Br)c1O	?	-	-	?	?
CC(=O)c1cccc(NC(=O)CSc2nc3c(=O)n(C)c(=O)n(C)c3n2C)c1	-	.	-	-	.
CCSC1=NSC2=NC(=O)/C(=C\c3coc4ccccc4c3=O)C(=N)N12	22µM	?	?	79µM	17µM
O=[N+]([O-])C(=C1Nc2ccccc2N1)/C(Cl)=C(/Cl)Br	-	-	?	-	30µM
Cc1ccc(NC(=O)c2cnn(-c3ccccc3)c2NC(=O)c2ccco2)cc1	-	-	-	-	3.36µM
[O-]/C(=C(\C(=S)Nc1ccc(SC(F)F)cc1)[n+]1ccccc1)c1ccc(Cl)cc1Cl	-	-	-	-	-
SMILES	USP1 inh	PTAP TSG101 blk	KAT2A inh	VDR inhibitor	PLK1 PBD inh
CCOC(=O)C1CCN(c2nc(N)c3c(N)nc(SCC(=O)O)cc3c2C#N)CC1	?	-	?	?	11µM
C[C@@H](CCc1ccc(O)cc1)NCCc1ccc(O)c(O)c1	.	.	-	-	.
Cc1cccc(NC2=C(C#N)C(=O)NC3(CCCC3)S2)c1	-	-	-	20µM	-
COC1=CC(=O)c2c(ccc3ncnc(N)c23)C1=O	0.89µM	-	.	?	-
CC(=O)Nc1sc(C)c(C)c1C(=O)OC(C)C	-	-	-	-	26.7µM
COc1ccc(C(=O)CSc2ccc(-c3ccco3)nn2)cc1	-	-	-	-	-
Cc1ccc(NC(=O)c2ccco2)cc1C	-	-	-	-	21µM
O=[N+]([O-])c1cccc(SSc2cccc([N+](=O)[O-])c2)c1	-	-	.	4µM	0.38µM
COc1ccc(-c2cn3c(n2)sc2cc(C(=O)NCCC4=CCCCC4)ccc23)cc1	-	.	-	-	.
Cc1nsc2nc3c(F)c(F)c(F)c(F)c3cc12	-	-	-	-	-
COc1ccc(C(=O)COC(=O)Cn2nnc3ccccc32)cc1Br	-	-	-	-	-
O=C(N/N=C\c1ccc(Br)o1)C1COc2ccccc2O1 (stereo unspecified)	-	-	-	-	17µM
COc1cccc([C@@H]2Oc3ccc(Br)cc3C[C@H]2O)c1	.	.	.	-	.
O=C(O)c1ccnc2c(O)cccc12	.	.	-	.	.
Cc1ccc(/C=C2\SC(N3CCCCC3)=NC2=O)cc1	-	-	-	?	23.8µM
O=[N+]([O-])c1ccc(-c2cc(-c3ccc(Cl)cc3)n[nH]2)cc1	-	-	-	?	2.99µM
CCOc1cccc(CNc2ccc(O)cc2)c1OCc1ccccc1Cl	?	-	-	39.8µM!	-
N#Cc1ccc(/C=C\c2nccc3c2[nH]c2ccccc23)cc1	22µM	?	-	-	-
Cc1cccc(N2C(=O)NC3(CCCCC3)C2=O)c1	-	-	-	-	-
N#Cc1ccc(Oc2ccc(C#N)c(C#N)c2)cc1C#N	-	-	.	-	-
C[C@@]12CCC[C@H]1C1CC[C@H]3C[C@H](O)CC[C@]3(C)C1CC2 (stereo partly specified)	.	.	-	-	.
CCCn1c(SCC(=O)Nc2ccccc2CC)nnc1C(C)C	-	-	-	-	3µM
CCN(Cc1ccccc1)C(=O)CSc1nc(C)cc(C)c1C#N	-	-	-	?	21µM
Cc1oc2c(c1C(=O)Nc1cccc3ccccc13)CCCC2	-	-	-	?	3µM
COc1ccccc1-c1nnc(SCC(=O)Nc2cccnc2Cl)n1C	-	-	-	-	-
SMILES	USP1 inh	PTAP TSG101 blk	KAT2A inh	VDR inhibitor	PLK1 PBD inh
Cc1no[n+]([O-])c1COc1ccc(/C=C(\C#N)C(N)=O)cc1	-	-	-	?	21µM
CCOc1ccccc1CN1CCC(N2CCOCC2)CC1	-	-	?	-	37.7µM
Cc1ccnc(NC(=O)CCC(=O)N(CC(=O)NCc2ccccc2)c2ccc3c(c2)OCO3)c1	-	-	-	-	3µM
CCOc1ccccc1NC(=O)C(Sc1ccccc1)c1ccccc1 (stereo unspecified)	-	-	-	-	21µM
O=C(O)c1cnn(-c2nc(-c3ccc(Cl)c(Cl)c3)cs2)c1C(F)(F)F	-	-	-	?	27µM
CO[C@H]1CN(C)C(=O)c2ccc(NC(=O)c3ccc4c(c3)OCO4)cc2OC[C@H](C)N(CC2CC2)C[C@@H]1C	.	.	.	.	-
Cc1[nH]c2ccccc2c1C(c1ccccn1)N1CCC(C(N)=O)CC1 (stereo unspecified)	-	-	-	?	6.7µM
COC(=O)CCSc1cc(NCCCOC(C)=O)c([N+](=O)[O-])c2nonc12	.	.	.	-	.
Cc1ccc(C(=O)OC[C@H]2O[C@H](Cl)C[C@@H]2OC(=O)c2ccc(C)cc2)cc1	.	.	.	-	.
O=C(COC(=O)c1ccc(Cl)nc1)Nc1ccccc1OC(F)F	-	-	-	-	-
